In the supplement of paper PMC9948646:
Values without a mark were called inactive.

The molecules below were run on gramicidin D channels in DC22:1PC lipid vesicles (bilayer-modifying potency) (assay: initial Tl+ fluorescence quench rate relative to no-drug control (NormRate, gramicidin monomer-dimer shift) (ratio (fold of control)); higher = stronger bilayer-modifying effect (equilibrium shifted toward conducting dimers), active = 1.5 or more). Conditions: 10 µM; lipid concentration 50 µM; temperature: 25 °C.
Experimental: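 Stopped-flow fluorescence quench assay: ANTS-loaded DC22:1PC large unilamellar vesicles doped with gramicidin D (1:2000), 50 µM lipid, equilibrated 10 min with 10 µM drug (0.1% DMSO), mixed with Tl+ quench buffer at 25°C. Initial quench rate (Tl+ influx) was fitted with a modified stretched exponential and normalised to the no-drug control rate (NormRate); duplicates from two independent LUV preparations (triplicates for 7 drugs).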

Structure (SMILES) | initial Tl+ fluorescence quench rate
Cc1cc(OCC(=O)Nc2ccc(C(C)C)cc2)n(C)c(=O)c1C#N | 1.25
COc1ccc(-c2cnc3ccc(N4CCCC4)nn23)cc1OC | 2.31 (active)
Cc1cc(NCC(C)C)c2n[nH]c(-c3ccccc3)c2n1 | 1.11
O=C(NCCc1ccccc1)c1cc(-c2cccnc2)cnc1NCC1CC1 | 2 (active)
CC[C@H](C)NC(=O)c1ccc(NC(=O)C2(c3ccccc3)CCCC2)cc1 | 1.75 (active)
CCN(CC)S(=O)(=O)c1ccc(Cl)c(C(=O)Nc2ccc3nc(C)sc3c2)c1 | 2.06 (active)
O=C(C1CCN(c2nnnn2-c2ccccc2)CC1)N1CCc2ccccc2C1 | 1.23
CC(=O)NC[C@H]1CN(c2ccc(-c3ccc(CNCc4cn[nH]n4)cc3)c(F)c2)C(=O)O1 | 1.37
c1ccc(C[C@@H]2CN(c3nccc(Oc4ccc(-n5ccnc5)cc4)n3)CCN2)cc1 | 1.26
N#Cc1ccc(-c2cnc(N)c(-c3ccc(C(N)=O)cc3)n2)cc1 | 1.28
[H]/N=C(/N)Nc1ccc(-c2ccc(-c3ccc(N=C(N)N)c(Cl)c3)o2)cc1Cl | 1.59 (active)
COc1ccc(Oc2ccc([C@@H](C)N(C)c3ncc4c(N)nc(N)nc4n3)cc2)cc1 | 3.36 (active)
Cc1ccccc1C(=O)N1N=C(Nc2ccccc2)SC1(C)C | 2.12 (active)
N#Cc1nc(-c2ccccc2F)oc1NCCc1ccccc1 | 1.04
Cc1cc(NC(=O)c2ccc(Oc3ccc(Cl)cc3O)o2)no1 | 1.11
Nc1ncc(-c2cn[nH]c2)cc1-c1nc2cc(Cl)cnc2[nH]1 | 1.08
CC(C)(C)OC(=O)N1CCN(c2cc(-c3ccc(Oc4ccccc4)cc3)n[nH]2)CC1 | 3.47 (active)
O=C(NCc1cc(Cl)cc(Cl)c1)c1c(C(F)(F)F)nc2ccccn12 | 1.21
COC(=O)c1c(NC(=O)c2cc3ccccc3oc2=O)sc2c1CCN(Cc1ccccc1)C2 | 1.04
NC[C@@H](c1cccs1)S(=O)(=O)c1ccccc1 | 1.36
CO[C@H]1/C=C/O[C@@]2(C)Oc3c(C)c(O)c4c(O)c(/c(=C/NN5CCN(C)CC5)c(O)c4c3C2=O)=N\C(=O)/C(C)=C\C=C/[C@H](C)[C@H](O)[C@@H](C)[C@@H](O)[C@@H](C)[C@H](OC(C)=O)[C@@H]1C | 1.34
O=C(Nc1ccc(N2CCNCC2)nc1)c1oc(-c2ccccc2)nc1C(F)(F)F | 1.47
